Results published in PMC5700166.

Assays:
Assay in all cases: protein-binding microarray (PBM); PBM: ~300 nM protein, 6 mM HEPES pH 7.8, 80 mM KCl, 0.5 mM EDTA, 0.5 mM EGTA, 6% glycerol, 35 ng/ul poly-dIdC, 1% milk, 1 h, room temperature; Ap Aiptasia and Nv Nematostella (sea anemones) / Co Capsaspora / Aq Amphimedon (sponge) / Dm Drosophila / Hu human; RHD is the Rel homology domain; high values mean tight binding
Settings in all cases: dsDNA, one strand shown
[1] = molecular target: T1, GST-Ap-NF-kB RHD (Exaiptasia pallida (Aiptasia), UniProt A0A913YAJ5 2-422)
T1 sequence: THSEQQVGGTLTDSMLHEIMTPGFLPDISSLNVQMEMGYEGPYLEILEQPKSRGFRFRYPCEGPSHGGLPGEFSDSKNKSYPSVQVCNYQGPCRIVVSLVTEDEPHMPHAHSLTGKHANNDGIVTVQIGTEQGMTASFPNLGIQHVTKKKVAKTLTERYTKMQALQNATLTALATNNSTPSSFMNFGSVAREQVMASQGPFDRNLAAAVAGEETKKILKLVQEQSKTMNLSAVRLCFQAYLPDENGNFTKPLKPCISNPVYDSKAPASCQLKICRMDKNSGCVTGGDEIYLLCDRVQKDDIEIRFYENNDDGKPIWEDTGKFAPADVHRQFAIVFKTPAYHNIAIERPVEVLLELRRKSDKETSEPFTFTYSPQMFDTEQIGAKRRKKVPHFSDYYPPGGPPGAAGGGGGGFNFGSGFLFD

[2] = molecular target: T2, GST-Nv-NF-kB (Cys allele) (Nematostella vectensis, UniProt E5G601 2-411)
T2 sequence: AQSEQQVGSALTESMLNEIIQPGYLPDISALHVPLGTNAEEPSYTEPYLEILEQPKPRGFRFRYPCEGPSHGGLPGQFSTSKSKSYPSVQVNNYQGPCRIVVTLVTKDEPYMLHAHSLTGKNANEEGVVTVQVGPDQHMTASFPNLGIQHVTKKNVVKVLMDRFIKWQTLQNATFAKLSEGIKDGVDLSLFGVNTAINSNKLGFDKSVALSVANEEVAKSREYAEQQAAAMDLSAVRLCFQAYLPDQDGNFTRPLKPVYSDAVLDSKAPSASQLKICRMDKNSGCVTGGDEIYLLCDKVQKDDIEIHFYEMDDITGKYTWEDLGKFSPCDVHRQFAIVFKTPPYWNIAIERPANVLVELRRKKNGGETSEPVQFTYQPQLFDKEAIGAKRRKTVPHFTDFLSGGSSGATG

[3] = molecular target: T3, GST-Co-NF-kB (Capsaspora owczarzaki, UniProt F1ARL5 200-546)
T3 sequence: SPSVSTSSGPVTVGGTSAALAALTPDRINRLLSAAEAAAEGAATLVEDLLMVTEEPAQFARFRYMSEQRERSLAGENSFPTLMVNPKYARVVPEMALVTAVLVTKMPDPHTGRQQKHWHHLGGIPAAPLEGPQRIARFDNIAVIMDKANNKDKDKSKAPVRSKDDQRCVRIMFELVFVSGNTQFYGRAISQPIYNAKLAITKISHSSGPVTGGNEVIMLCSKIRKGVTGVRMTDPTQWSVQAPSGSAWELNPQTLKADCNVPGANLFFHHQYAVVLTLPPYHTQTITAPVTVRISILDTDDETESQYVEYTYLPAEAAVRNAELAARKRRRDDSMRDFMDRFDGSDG

[4] = molecular target: T4, GST-Dm-Relish (Drosophila melanogaster, UniProt Q94527 99-473)
T4 sequence: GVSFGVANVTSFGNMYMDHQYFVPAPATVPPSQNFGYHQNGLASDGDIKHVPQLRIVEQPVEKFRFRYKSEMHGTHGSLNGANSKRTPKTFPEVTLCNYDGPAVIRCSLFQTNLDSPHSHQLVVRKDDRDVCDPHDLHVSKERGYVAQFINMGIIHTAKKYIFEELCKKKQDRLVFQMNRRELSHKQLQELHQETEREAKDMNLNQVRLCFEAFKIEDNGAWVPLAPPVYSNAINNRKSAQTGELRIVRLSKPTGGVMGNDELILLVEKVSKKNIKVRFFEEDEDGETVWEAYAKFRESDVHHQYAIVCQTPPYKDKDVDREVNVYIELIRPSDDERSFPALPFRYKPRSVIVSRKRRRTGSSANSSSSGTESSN

[5] = molecular target: T5, GST-Aq-NF-kB (Amphimedon queenslandica, UniProt A9Y5G7 2-389)
T5 sequence: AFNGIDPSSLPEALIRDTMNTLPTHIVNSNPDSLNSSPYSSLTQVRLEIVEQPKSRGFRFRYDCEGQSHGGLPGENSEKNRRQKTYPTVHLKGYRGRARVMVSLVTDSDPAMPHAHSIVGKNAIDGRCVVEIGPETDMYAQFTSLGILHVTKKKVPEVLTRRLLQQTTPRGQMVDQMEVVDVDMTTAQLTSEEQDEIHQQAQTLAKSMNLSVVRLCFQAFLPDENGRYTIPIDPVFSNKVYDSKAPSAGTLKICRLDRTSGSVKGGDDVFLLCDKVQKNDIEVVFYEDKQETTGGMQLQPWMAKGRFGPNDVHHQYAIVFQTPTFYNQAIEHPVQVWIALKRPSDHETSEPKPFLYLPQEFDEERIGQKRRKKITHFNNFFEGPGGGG

| Sequence | binding signal [1] | binding signal [2] | binding signal [3] | binding signal [4] | binding signal [5] |
| --- | --- | --- | --- | --- | --- |
| CCGATTAACATCAGGGAATGCCATGATGTTAATCGGGTCTTGATTCGCTTGACGCTGCTG | 1.69 z-score | 2.76 z-score | 1.43 z-score | 2.52 z-score | 3.45 z-score |
| CCGATTAACATCAGACTTCCCCATGATGTTAATCGGGTCTTGATTCGCTTGACGCTGCTG | 4.7 z-score | 5.64 z-score | 4.24 z-score | 4.24 z-score | 4.9 z-score |
| CCGATTAACATCAAATATTCCCATGATGTTAATCGGGTCTTGATTCGCTTGACGCTGCTG | 4.02 z-score | 4.31 z-score | 3.51 z-score | 2.7 z-score | 3.63 z-score |
| CCGATTAACATCAGGGGAGAAAATGATGTTAATCGGGTCTTGATTCGCTTGACGCTGCTG | 4.25 z-score | 5.5 z-score | 8.56 z-score | 2.26 z-score | 3.89 z-score |
| CCGATTAACATCACCAAAACCCCTGATGTTAATCGGGTCTTGATTCGCTTGACGCTGCTG | 4.76 z-score | 3.55 z-score | 1.32 z-score | 6.02 z-score | 3.55 z-score |
| CCGATTAACATCACCCGATTCCCTGATGTTAATCGGGTCTTGATTCGCTTGACGCTGCTG | 2.55 z-score | 2.62 z-score | 2.5 z-score | 1.62 z-score | 2.54 z-score |
| CCGATTAACATCAAACACCCCCCTGATGTTAATCGGGTCTTGATTCGCTTGACGCTGCTG | 4.89 z-score | 4.54 z-score | 4.93 z-score | 5.5 z-score | 5.86 z-score |
| CCGATTAACATCAACCACCCCCCTGATGTTAATCGGGTCTTGATTCGCTTGACGCTGCTG | 3.74 z-score | 2.31 z-score | 4.22 z-score | 4.6 z-score | 3.9 z-score |
| CCGATTAACATCAGGGGGTACCCTGATGTTAATCGGGTCTTGATTCGCTTGACGCTGCTG | 7.79 z-score | 4.44 z-score | 4.14 z-score | 6.71 z-score | 6.6 z-score |
| CCGATTAACATCAAAAATCCCTATGATGTTAATCGGGTCTTGATTCGCTTGACGCTGCTG | 5.18 z-score | 5.21 z-score | 1.39 z-score | 6.49 z-score | 5.85 z-score |
| CCGATTAACATCAAACCCCCCCATGATGTTAATCGGGTCTTGATTCGCTTGACGCTGCTG | 6.35 z-score | 4.78 z-score | 5.7 z-score | 6.81 z-score | 5.02 z-score |
| CCGATTAACATCAAGGGGGTAAATGATGTTAATCGGGTCTTGATTCGCTTGACGCTGCTG | 5.28 z-score | 3.77 z-score | 6.69 z-score | 2.72 z-score | 4.26 z-score |
| CCGATTAACATCAGGGATTTCTATGATGTTAATCGGGTCTTGATTCGCTTGACGCTGCTG | 4.28 z-score | 4.04 z-score | 1.22 z-score | 5.1 z-score | 4 z-score |
| CCGATTAACATCAGGGGGAGTGATGATGTTAATCGGGTCTTGATTCGCTTGACGCTGCTG | 5.05 z-score | 3.63 z-score | 3.71 z-score | 1.66 z-score | 3.44 z-score |
| CCGATTAACATCACCCCAGCCCCTGATGTTAATCGGGTCTTGATTCGCTTGACGCTGCTG | 3.28 z-score | 1.93 z-score | 2.88 z-score | 2.39 z-score | 2.91 z-score |
| CCGATTAACATCACTGGGAATTCTGATGTTAATCGGGTCTTGATTCGCTTGACGCTGCTG | 3.23 z-score | 3.49 z-score | 3.79 z-score | 3.32 z-score | 2.67 z-score |
| CCGATTAACATCAACCACCCCCTTGATGTTAATCGGGTCTTGATTCGCTTGACGCTGCTG | 3.52 z-score | 3.02 z-score | 2.25 z-score | 2.48 z-score | 3.83 z-score |
| CCGATTAACATCAGGGCGTCCCCTGATGTTAATCGGGTCTTGATTCGCTTGACGCTGCTG | 6.5 z-score | 5.76 z-score | 2.03 z-score | 8.13 z-score | 7.89 z-score |
| CCGATTAACATCAAAATCTTCCCTGATGTTAATCGGGTCTTGATTCGCTTGACGCTGCTG | 5.74 z-score | 5.94 z-score | 4.16 z-score | 1.48 z-score | 5.28 z-score |
| CCGATTAACATCAGGACGTTCCCTGATGTTAATCGGGTCTTGATTCGCTTGACGCTGCTG | 2.27 z-score | 2.22 z-score | 1.01 z-score | 1.51 z-score | 5.14 z-score |
| CCGATTAACATCAAGAATTCCCATGATGTTAATCGGGTCTTGATTCGCTTGACGCTGCTG | 4.1 z-score | 5.41 z-score | 3.48 z-score | 4.5 z-score | 4.33 z-score |
| CCGATTAACATCAGGGAACGCCCTGATGTTAATCGGGTCTTGATTCGCTTGACGCTGCTG | 2.68 z-score | 2.74 z-score | 1.21 z-score | 4.32 z-score | 5.25 z-score |
| CCGATTAACATCAGGGAATTCACTGATGTTAATCGGGTCTTGATTCGCTTGACGCTGCTG | 4.74 z-score | 5.33 z-score | 3.01 z-score | 8.25 z-score | 6.46 z-score |
| CCGATTAACATCAAATCATCCCCTGATGTTAATCGGGTCTTGATTCGCTTGACGCTGCTG | 4.78 z-score | 5.38 z-score | 5.87 z-score | 4.06 z-score | 5.27 z-score |
| CCGATTAACATCAGGTTTTCCCATGATGTTAATCGGGTCTTGATTCGCTTGACGCTGCTG | 3.58 z-score | 3.91 z-score | 4.33 z-score | 5.47 z-score | 4.82 z-score |
| CCGATTAACATCATCTCCCCCCATGATGTTAATCGGGTCTTGATTCGCTTGACGCTGCTG | 4.75 z-score | 2.53 z-score | 8 z-score | 2.29 z-score | 4.57 z-score |
| CCGATTAACATCAGGATAATCCCTGATGTTAATCGGGTCTTGATTCGCTTGACGCTGCTG | 4.74 z-score | 3.01 z-score | 1.51 z-score | 2.88 z-score | 5.24 z-score |
